This passage reports inhibition results from ChEMBL document CHEMBL1961873, “Compounds: GSK PKIS; Assays: Nanosyn kinase panel” (2012).

For assay [1], the target named is Leukocyte tyrosine kinase receptor (Homo sapiens) (UniProt P29376). Particulars: at 1 µM.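 Note: each value is the mean inhibition of LTK.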
The target in assay [2] is Tyrosine-protein kinase Lyn (Homo sapiens) (UniProt P07948). Particulars: at 0.1 µM.
For assay [3] the target is unchanged. The settings on record: at 1 µM.
The target is the same in assay [4]. Particulars: at 0.1 µM. This is another data set of the same source.
For assay [5] the target is unchanged. The settings on record: at 1 µM. The source holds these as a separate data set.
Assay [6] addresses T1, Tyrosine-protein kinase Mer (Homo sapiens) (UniProt Q12866).
T1 sequence (whole entry): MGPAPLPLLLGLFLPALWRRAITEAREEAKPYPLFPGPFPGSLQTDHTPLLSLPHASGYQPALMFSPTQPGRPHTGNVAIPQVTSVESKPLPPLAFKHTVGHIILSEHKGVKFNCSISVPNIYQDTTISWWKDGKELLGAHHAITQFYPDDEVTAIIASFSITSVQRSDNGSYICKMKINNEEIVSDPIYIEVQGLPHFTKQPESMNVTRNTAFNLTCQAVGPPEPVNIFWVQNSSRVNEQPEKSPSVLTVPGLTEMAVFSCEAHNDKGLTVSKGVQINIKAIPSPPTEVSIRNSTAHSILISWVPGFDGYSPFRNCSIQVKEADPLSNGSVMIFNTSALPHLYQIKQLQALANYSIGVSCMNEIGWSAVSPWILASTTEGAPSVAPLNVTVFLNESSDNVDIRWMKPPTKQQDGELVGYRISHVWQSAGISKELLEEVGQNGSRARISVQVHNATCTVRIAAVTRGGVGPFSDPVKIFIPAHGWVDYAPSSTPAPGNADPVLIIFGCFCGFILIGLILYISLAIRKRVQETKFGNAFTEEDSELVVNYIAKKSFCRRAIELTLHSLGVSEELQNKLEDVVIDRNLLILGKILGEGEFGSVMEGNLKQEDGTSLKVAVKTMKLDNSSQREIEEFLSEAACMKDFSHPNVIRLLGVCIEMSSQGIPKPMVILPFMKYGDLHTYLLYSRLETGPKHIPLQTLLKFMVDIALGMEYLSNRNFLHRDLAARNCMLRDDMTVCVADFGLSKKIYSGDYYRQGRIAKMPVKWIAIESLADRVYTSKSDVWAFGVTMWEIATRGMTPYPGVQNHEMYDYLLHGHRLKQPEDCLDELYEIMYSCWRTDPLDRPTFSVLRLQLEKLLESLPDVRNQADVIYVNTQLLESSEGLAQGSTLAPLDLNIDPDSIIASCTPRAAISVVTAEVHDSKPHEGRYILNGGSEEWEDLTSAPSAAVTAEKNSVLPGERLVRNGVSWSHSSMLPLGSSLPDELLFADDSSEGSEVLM
The settings on record: at 0.1 µM.

Assay [7] concerns the target T1, Tyrosine-protein kinase Mer (Homo sapiens). The settings on record: at 1 µM.
Assay [8] addresses Hepatocyte growth factor receptor (Homo sapiens) (UniProt P08581). Particulars: at 0.1 µM.
Assay [9] has the same target. The settings on record: at 1 µM.
In assay [10] the target is T2, Muscle, skeletal receptor tyrosine-protein kinase (Homo sapiens) (UniProt O15146).
T2 sequence (whole entry): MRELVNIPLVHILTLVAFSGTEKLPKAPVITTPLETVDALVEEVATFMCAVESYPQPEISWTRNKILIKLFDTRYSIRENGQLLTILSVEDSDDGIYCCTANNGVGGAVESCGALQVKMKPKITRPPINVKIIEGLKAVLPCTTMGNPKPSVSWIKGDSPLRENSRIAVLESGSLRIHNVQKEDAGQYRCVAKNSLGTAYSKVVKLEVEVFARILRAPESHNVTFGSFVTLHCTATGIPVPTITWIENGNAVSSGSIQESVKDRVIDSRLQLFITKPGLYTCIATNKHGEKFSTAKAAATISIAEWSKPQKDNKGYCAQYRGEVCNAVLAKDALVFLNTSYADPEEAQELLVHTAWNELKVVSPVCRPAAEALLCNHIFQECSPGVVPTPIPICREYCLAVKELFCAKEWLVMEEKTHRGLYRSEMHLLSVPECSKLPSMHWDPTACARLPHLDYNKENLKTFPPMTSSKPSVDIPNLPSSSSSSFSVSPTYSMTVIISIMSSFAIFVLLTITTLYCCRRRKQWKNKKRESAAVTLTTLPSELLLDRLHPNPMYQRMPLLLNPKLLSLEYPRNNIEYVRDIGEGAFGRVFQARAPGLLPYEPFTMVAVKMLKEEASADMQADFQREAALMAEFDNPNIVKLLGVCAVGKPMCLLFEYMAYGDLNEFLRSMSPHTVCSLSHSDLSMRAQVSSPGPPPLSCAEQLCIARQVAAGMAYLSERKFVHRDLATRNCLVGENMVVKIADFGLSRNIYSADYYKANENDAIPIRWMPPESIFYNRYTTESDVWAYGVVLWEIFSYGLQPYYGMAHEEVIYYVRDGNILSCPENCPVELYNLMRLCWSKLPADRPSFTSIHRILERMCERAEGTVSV
The settings on record: at 0.1 µM.

In assay [11] the target is T2, Muscle, skeletal receptor tyrosine-protein kinase (Homo sapiens). The settings on record: at 1 µM.
In assay [12] the target is Platelet-derived growth factor receptor alpha (Homo sapiens) (UniProt P16234). Particulars: at 0.1 µM.
Chain of Platelet-derived growth factor receptor alpha (Homo sapiens) (P16234 whole entry): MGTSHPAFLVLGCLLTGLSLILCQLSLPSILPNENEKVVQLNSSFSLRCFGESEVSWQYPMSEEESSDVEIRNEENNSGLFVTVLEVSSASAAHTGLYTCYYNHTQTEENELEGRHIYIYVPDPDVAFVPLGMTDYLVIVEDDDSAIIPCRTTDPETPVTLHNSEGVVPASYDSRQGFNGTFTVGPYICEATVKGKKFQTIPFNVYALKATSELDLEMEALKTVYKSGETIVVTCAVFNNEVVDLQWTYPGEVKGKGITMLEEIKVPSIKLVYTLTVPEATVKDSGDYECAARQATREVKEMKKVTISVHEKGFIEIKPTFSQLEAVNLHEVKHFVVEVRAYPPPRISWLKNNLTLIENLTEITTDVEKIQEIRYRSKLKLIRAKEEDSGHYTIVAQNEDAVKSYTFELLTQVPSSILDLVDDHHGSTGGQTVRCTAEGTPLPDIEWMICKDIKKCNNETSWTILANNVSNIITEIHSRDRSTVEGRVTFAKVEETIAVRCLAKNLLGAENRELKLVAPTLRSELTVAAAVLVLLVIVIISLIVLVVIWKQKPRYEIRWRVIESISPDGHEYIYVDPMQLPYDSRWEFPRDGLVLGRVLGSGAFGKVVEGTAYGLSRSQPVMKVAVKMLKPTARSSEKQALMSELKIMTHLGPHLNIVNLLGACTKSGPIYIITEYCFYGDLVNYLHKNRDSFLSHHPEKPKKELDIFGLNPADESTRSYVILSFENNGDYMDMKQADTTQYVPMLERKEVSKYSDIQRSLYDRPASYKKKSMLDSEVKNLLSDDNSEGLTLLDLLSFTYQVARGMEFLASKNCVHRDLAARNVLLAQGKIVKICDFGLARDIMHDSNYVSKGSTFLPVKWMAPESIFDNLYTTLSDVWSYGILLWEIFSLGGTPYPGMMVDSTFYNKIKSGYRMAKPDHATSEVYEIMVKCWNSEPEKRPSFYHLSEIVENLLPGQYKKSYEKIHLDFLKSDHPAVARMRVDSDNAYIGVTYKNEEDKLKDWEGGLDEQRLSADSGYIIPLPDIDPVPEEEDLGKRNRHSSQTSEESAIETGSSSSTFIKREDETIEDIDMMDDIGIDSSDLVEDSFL
The target is the same in assay [13]. The settings on record: at 1 µM.
Assay [14] concerns Platelet-derived growth factor receptor alpha (Homo sapiens), P16234 [D842V]. The settings on record: at 0.1 µM.
Chain of Platelet-derived growth factor receptor alpha (Homo sapiens), P16234 [D842V] (P16234 whole entry D842V): as the sequence (P16234 whole entry) above, with D842V counted along it
The test system is the same in assay [15]. Particulars: at 1 µM.
The subject of assay [16] is Platelet-derived growth factor receptor alpha (Homo sapiens), P16234 [T674I]. Particulars: at 0.1 µM.
Assay [17] shares this test system. The settings on record: at 1 µM.
For assay [18], the system named is Platelet-derived growth factor receptor alpha (Homo sapiens), P16234 [V561D]. Particulars: at 0.1 µM.
The test system is the same in assay [19]. Particulars: at 1 µM.
Assay [20] concerns the target Platelet-derived growth factor receptor beta (Homo sapiens) (UniProt P09619). The settings on record: at 0.1 µM.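 Note: reported value is the mean percent inhibition of the kinase.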

Chain of Tyrosine-protein kinase Lyn (Homo sapiens) (P07948 2-512 limits assumed): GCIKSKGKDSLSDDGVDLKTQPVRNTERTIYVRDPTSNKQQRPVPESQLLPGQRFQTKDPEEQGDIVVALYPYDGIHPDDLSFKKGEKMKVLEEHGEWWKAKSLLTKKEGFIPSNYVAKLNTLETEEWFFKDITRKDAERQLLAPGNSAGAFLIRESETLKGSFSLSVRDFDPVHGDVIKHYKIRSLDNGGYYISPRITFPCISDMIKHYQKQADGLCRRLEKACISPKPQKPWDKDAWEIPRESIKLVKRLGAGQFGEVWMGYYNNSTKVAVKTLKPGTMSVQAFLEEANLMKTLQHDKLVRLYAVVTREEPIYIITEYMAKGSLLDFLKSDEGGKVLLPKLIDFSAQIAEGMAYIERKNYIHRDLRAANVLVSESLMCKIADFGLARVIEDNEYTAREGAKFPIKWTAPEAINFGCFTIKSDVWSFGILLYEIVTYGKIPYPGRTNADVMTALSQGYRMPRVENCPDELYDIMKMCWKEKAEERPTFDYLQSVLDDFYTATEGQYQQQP
Chain of Leukocyte tyrosine kinase receptor (Homo sapiens) (P29376 whole entry): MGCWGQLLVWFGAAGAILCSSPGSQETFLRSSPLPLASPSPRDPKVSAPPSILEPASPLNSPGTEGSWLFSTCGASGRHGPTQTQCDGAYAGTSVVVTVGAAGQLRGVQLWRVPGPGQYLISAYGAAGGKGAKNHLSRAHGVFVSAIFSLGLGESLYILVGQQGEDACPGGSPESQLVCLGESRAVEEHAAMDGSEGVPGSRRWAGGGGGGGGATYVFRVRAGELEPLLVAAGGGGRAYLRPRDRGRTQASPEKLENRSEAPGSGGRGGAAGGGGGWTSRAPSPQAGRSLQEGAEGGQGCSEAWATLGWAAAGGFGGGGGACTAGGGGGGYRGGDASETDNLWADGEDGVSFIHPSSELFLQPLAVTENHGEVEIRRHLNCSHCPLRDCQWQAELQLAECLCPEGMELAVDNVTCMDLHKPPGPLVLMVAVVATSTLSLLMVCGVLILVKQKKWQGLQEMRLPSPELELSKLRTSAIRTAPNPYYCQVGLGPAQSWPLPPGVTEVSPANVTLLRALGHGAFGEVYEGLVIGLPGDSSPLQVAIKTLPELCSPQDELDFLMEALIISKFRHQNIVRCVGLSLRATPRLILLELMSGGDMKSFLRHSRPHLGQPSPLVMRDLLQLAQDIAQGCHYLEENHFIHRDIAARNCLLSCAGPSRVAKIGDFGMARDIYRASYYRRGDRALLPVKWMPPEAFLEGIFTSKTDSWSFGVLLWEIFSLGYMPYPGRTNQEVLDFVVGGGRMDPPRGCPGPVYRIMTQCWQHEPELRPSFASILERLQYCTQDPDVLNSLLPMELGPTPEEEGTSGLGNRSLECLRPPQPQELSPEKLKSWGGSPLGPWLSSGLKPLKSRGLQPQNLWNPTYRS
Chain of Platelet-derived growth factor receptor alpha (Homo sapiens), P16234 [T674I] (P16234 whole entry T674I): as the sequence (P16234 whole entry) above, with T674I counted along it

Take `CN(C)C(=O)O[C@@H]1CN[C@@H](C#Cc2cc3ncnc(Nc4ccc(OCc5cccc(F)c5)c(Cl)c4)c3s2)C1`: the inhibition in assay [1] was 0.68%; in assay [2] it was 0.77%; in assay [3] it was 2.73%; in assay [4], 0.28%; in assay [5] it was 1.62%; in [6], -0.95%. Further, the inhibition in assay [7] is 2.89%; in assay [8] it was 5.31%; in assay [9] it was 0.32%; in [10], -0.25%; in [11], 1.14%; in assay [12], 3.88%. The inhibition was found to be 7.94% in [13]; 0.63% in assay [14]; 1.66% in assay [15]; 1% in assay [16]; 0.01% in assay [17]; 0.98% in assay [18]. Further, the inhibition is 5.29% in [19] and 5.61% in assay [20].

With `COc1cccc(-n2ncc3c(N/N=C/c4ccc(C)cc4)ncnc32)c1`, the inhibition was 8.61% in assay [1]; 9.2% in [2]; 23.2% in assay [3]; 5.91% in assay [4]; 18.6% in assay [5]; 2.65% in assay [6]. Besides, the inhibition in assay [7] is 4.53%; in assay [8] it was -2.1%; in assay [9], 7.4%; in assay [10], 6.89%; in assay [11], 13%; in [12] it was 8.78%. The inhibition in assay [13] worked out at 23.2%; in assay [14], 6.24%; in assay [15], 24.4%; in assay [16] it was 4.6%; in assay [17], 17.1%; in [18] it was 7.1%. Besides, the inhibition turned out to be 25.9% in [19] and 7.34% in assay [20].

As for `c1ccc(Nc2ncc(-c3ccccc3)o2)cc1`, the inhibition in [1] was determined as 6.52%; in assay [2] it was 5.9%; in assay [3], 9.62%; in [4], 4.91%; in [5] it was 7.76%; in assay [6] it was 2.15%. Also, the inhibition was 2.41% in assay [7]; 3.87% in assay [8]; 6.02% in assay [9]; 3.65% in assay [10]; 4.33% in assay [11]; 9.48% in [12]. For the same compound, the inhibition came out at 30.3% in assay [13]; 3.2% in [14]; 7.2% in assay [15]; 6.18% in assay [16]; 36.6% in assay [17]; 20% in [18]. In addition, the inhibition in assay [19] came out at 45.7%; in assay [20], 10.8%.

In the case of `c1ccc(Cc2nc3ccc(Nc4ncnc5ccccc45)cc3[nH]2)cc1`, the inhibition worked out at 2.52% in assay [1]; 5.18% in assay [2]; 10.3% in assay [3]; 2.45% in assay [4]; 8.65% in assay [5]; 0.72% in assay [6]. The inhibition in assay [7] was 1.74%; in [8], 4.71%; in [9], 7.9%; in [10], 3.14%; in assay [11], 3.78%; in assay [12], 8.25%. Besides, the inhibition in [13] was 17%; in assay [14], -0.75%; in assay [15] it was 1%; in assay [16], 3.02%; in assay [17], 5.74%; in assay [18] it was 3.34%. The values for the inhibition in assay [19] and in [20] were 12.9% and 4.81%, respectively.

Consider `CCn1c(-c2nonc2N)nc2c(C#CC(C)(C)O)nc(OCCNC)cc21`, for which the inhibition is 4.95% in assay [1]; 5.06% in assay [2]; 5.53% in [3]; 2.97% in assay [4]; 3.02% in [5]; 2.03% in [6]. Further, the inhibition in [7] is 2.24%; in assay [8], 4.48%; in [9], 0.4%; in [10], 1.71%; in assay [11], 3.32%; in assay [12] it was 3.73%. The inhibition in assay [13] came out at 16.3%; in [14] it was 5.07%; in assay [15], 17.5%; in [16] it was 2.61%; in assay [17], 14.2%; in assay [18], 3.69%. Moreover, the figures for the inhibition in [19] and in assay [20] were 11.1% and 3.31%, respectively.

On to `Nc1ccc(C#Cc2cncnc2Nc2ccc(OCc3cccc(F)c3)c(Cl)c2)cc1`, for which the inhibition in [1] was 3.27%; in [2] it was 3.52%; in assay [3], 4.42%; in assay [4] it was 3.04%; in assay [5], 3.28%; in [6] it was 1.5%. In addition, the inhibition was 2.05% in assay [7]; 1.74% in [8]; 3.8% in assay [9]; -0.05% in assay [10]; -0.75% in assay [11]; 3.02% in assay [12]. Moreover, the inhibition in assay [13] came out at 5.52%; in assay [14] it was 2.77%; in assay [15] it was 2.86%; in assay [16] it was 3.22%; in [17] it was 5.56%; in assay [18] it was 1.6%. In addition, the inhibition in [19] amounted to 3.26%; in assay [20], 3.04%.

Consider `CC(C)c1ccc(Nc2nccc(-c3cnn4ncccc34)n2)cc1`, for which the inhibition in [1] was 10.6%; in [2], 4.07%; in assay [3], 7.45%; in assay [4] it was 2.28%; in assay [5], 4.7%; in [6] it was 1.42%. Besides, the inhibition in assay [7] amounted to 7.98%; in assay [8] it was 4.89%; in assay [9] it was 13.5%; in assay [10], 3.14%; in assay [11], 8.57%; in assay [12], 13%. For the same compound, the inhibition in assay [13] was found to be 43.5%; in assay [14], 6.98%; in [15] it was 43%; in [16] it was 12.4%; in assay [17], 63.6%; in assay [18], 18.9%. The inhibition amounted to 55.2% in assay [19] and 9.63% in assay [20].

A word on the inhibition: it is the change of the read-out against control, counted positive when it falls.
